Screens as filed in PubChem BioAssay.
The full list was thinned out, with hits kept by preference.
FECH inh: inhibitors of human ferrochelatase | AID 1671448 | calls only at 10 µM (by protocol) | purified FECH, Ni-mesoporphyrin absorbance 550 nm | P22830 | 20,000 tested, 3.3% active;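 active = enzyme reaction rate more than 3 SD below the solvent-only control wells on the same plate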;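 also: lower slope than DMSO wells means FECH inhibition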
Target sequence (P22830 whole entry, looked up): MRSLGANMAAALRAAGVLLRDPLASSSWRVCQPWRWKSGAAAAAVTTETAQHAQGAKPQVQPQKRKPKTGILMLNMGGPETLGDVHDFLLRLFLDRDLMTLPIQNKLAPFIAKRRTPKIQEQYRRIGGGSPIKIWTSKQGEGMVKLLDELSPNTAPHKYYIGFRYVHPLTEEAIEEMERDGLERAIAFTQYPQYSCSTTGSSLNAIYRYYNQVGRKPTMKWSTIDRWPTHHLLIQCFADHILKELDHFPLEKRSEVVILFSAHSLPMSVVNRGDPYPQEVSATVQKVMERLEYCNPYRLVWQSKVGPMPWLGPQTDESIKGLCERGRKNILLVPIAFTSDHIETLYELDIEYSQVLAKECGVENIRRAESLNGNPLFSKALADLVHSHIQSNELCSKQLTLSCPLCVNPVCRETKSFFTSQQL
Of the large screens only hits and unclear results are named; the others gave an inactive call.

Cc1ccc(OCC(=O)Nc2ccccc2Sc2c(C)c(C)nc3ncnn23)cc1	none
COc1ccccc1CNC(=O)CN1C(=O)CN(C)C(=O)c2ccccc21	none
C=CCn1cc(CN(C)C(C)CC(=O)NC)c(C)n1 (centres undefined)	none
Cc1cccc(-c2ncc(CNCCSC(C)(C)C)cn2)c1	none
COc1ccc(Nc2nc(NCCCOC(C)C)nc3c2cnn3-c2ccccc2)cc1	none
O=C(CN1c2ccc(Br)cc2-c2ccccc2S1(=O)=O)Nc1cccnc1	FECH inh active
CCc1cc(N2CCCN(C(=O)C3CC3)CC2)nc(N(C)C)n1	none
Cc1cccc(N2CCN(c3ncc(NS(=O)(=O)c4cc(F)ccc4C)cc3C(=O)O)CC2C)c1 (centres undefined)	FECH inh active
CCC(C(=O)Nc1ccc(Nc2nc(C)cc(N(C)C)n2)cc1)c1ccccc1 (centres undefined)	FECH inh active
CCC(Nc1nc(N(C)C)nc2c1CCNC2)c1nc2ccc(C)cc2[nH]1 (centres undefined)	none
O=C(CN1c2ccc(Br)cc2-c2ccccc2S1(=O)=O)N1CCc2ccccc2C1	none
Cn1cc(CN(Cc2cc3cc4c(cc3[nH]c2=O)OCO4)C2CC2)cn1	none
CCn1cc(Cn2cnc(-c3ccccc3)c2/C(C)=C/c2ccco2)cn1	none
Cc1ccc(C(=O)Nc2ccc(NC(=O)C3CCNC3)cc2)o1 (centres undefined)	none
Cc1cc(C)n(CCNC(=O)CC(=O)Nc2ccccc2C)c(=O)n1	none
Cc1ccc(-c2nnc(-c3nc(N4CCOCC4)c4ccccc4n3)o2)cc1	none
CCc1ccccc1NC(=O)CN1CCN(Cc2ccc(F)cc2Cl)S1(=O)=O	none
CC(C)OC(=O)c1cc2ccsc2n1CC(=O)NC1CCCCC1	none
CS(=O)(=O)Nc1nc2n(n1)C(c1ccccc1Cl)C=C(c1ccc(Br)cc1)N2 (centres undefined)	none
COc1ccc(NS(=O)(=O)c2ccc(N)c(S(N)(=O)=O)c2)cc1	FECH inh active
CCCc1cc(Sc2ccc(NC(=O)Nc3cccc(OC)c3)cc2)n2ncnc2n1	FECH inh active
O=C(Nc1nc2n(n1)C(c1ccccc1Cl)C=C(c1ccc(Cl)cc1)N2)c1ccco1 (centres undefined)	FECH inh active
Cc1nc2ncnn2c(Sc2ccccc2NC(=O)c2ccc(Br)cc2)c1C	none
O=C(Nc1ccc2nc(CCc3ccccc3)[nH]c2c1)C1CCN(S(=O)(=O)N2CCOCC2)CC1	none
NS(=O)(=O)c1ccc(NC(=O)c2noc3c2CCCC3)cc1	none
Cc1cc(N(C)C)nc(N2CCN(S(=O)(=O)c3ccc(C)c(C)c3)CC2)n1	none
CC(c1ccccn1)N(C)Cc1ccc(-n2ccnc2)cc1 (centres undefined)	none
Cc1cnc2c(C(=O)N3CCCCC3c3cccnc3)cnn2c1 (centres undefined)	none
O=C1CC(c2cccc3[nH]ccc23)c2c(nc3ccccn23)CN1 (centres undefined)	none
CCCc1cc(=O)[nH]c(SCc2nc(-c3ccc(OCC)cc3)oc2C)n1	none
O=C1CN(Cc2ccc(F)cc2Cl)S(=O)(=O)c2ccccc2N1Cc1ccccc1F	none
C=CCN(CC=C)C(=O)[C@@H]1C[C@H](NC(=O)c2ccccc2C)CN1C	none
Cc1ccc(CNc2ncnc3oc4c(c23)CCCC4)o1	none
Cc1ccc(NC(=O)CN2CCN(Cc3ccc(F)cc3Cl)S2(=O)=O)cc1C	none
COc1ccc(N2C(=O)CCS2(=O)=O)cc1S(=O)(=O)Nc1cc(C)ccc1C	none
COc1ccc(C)cc1NC(=O)Cn1ccnc1-c1nccn1C	none
CCCc1ccc(S(=O)(=O)NCc2nc3cccnc3n2C)cc1	FECH inh active
CC(=O)N1CCc2c(nc(-c3ccccn3)nc2N2CC=CC2)C1	none
COc1ccc(S(=O)(=O)N2CCN(c3nc(C)cc(N4CCOCC4)n3)CC2)cc1OC	none
Cc1cc(C)c2[nH]c(C)c(CC(=O)N3CCC(N4CCCC4=O)CC3)c2c1	none
CN1CCCC(c2n[nH]c(=O)n2CCc2ccccc2)C1 (centres undefined)	none
CN(CCc1cn[nH]c1)C(=O)c1cccc(CC2CCNCC2)c1	none
CCCNC(=O)C1CCC(Cn2c(=O)c3sccc3n(CC(=O)Nc3cccc(C)c3)c2=O)CC1 (centres undefined)	none
Cc1ccc(C2=CC(c3ccccc3Cl)n3nc(NS(C)(=O)=O)nc3N2)cc1 (centres undefined)	none
CN(C(=O)Cn1c(=O)c2cnc(-c3ccccc3)nc2n(C)c1=O)c1ccccc1F	none
Cc1cc(N2CCCC2)nc(N2CCN(S(=O)(=O)c3ccccc3)CC2)n1	none
COc1cccc(-c2c(Nc3ccccc3)oc3c2c(=O)n(C)c(=O)n3C)c1OC	none
Cc1cnc(CN(C)CC(=O)Nc2cccc(F)c2C)[nH]1	FECH inh active
Clc1ccc(Nc2nc(N3CCOCC3)nc3c2cnn3-c2ccccc2)cc1	none
COc1cccc(N2CCN(S(=O)(=O)c3cc(C(=O)N4CCCC4)cs3)CC2)c1	none
CN1CCC2(CC1)CN(C(=O)CNC(N)=O)CCCN2C	none
CCc1c(C)nc2ncnn2c1Sc1ccccc1NC(=O)c1cccc(C)c1	none
COc1ccc(Nc2cc(C)nc(Nc3ccc(NC(=O)CCCc4ccccc4)cc3)n2)cc1	none
Nc1nc(N2CCCCCC2)ncc1S(=O)(=O)c1cccs1	FECH inh active
c1ccc(Cc2n[nH]c(Cn3nc4ccccc4n3)n2)cc1	none
Cc1ccc(C2=CC(c3c(F)cccc3Cl)n3nc(NS(C)(=O)=O)nc3N2)cc1 (centres undefined)	FECH inh active
O=c1c2c(nc3nc(CNc4cccc(Cl)c4)[nH]n13)CCC2	FECH inh active
Cc1ccc(C2=CC(c3ccc(C)cc3)n3nc(NC(=O)c4cccc(Cl)c4)nc3N2)cc1 (centres undefined)	FECH inh active
O=C(O)c1cccc(CC2CCN(Cc3ncc[nH]3)C2)c1 (centres undefined)	none
CCOCCCNC(=O)C1CCN(c2ccc(-c3cccc(C)c3)nn2)CC1	none
Cc1ccccc1C1=CCN(c2ncc(NS(=O)(=O)c3ccc(F)c(F)c3)cc2C(=O)O)CC1	none
C/C=C/CN1CC=C(C(CC)NC(=O)COC)CC1 (centres undefined)	none
Cc1ccc(NC(=O)CC(=O)NCCc2csc(C(C)C)n2)cc1	none
COc1ccc(NC(=O)CN2CCCN(Cc3ccccc3)S2(=O)=O)c(OC)c1	none
Cc1ccc(C)c(NS(=O)(=O)c2cc(N3C(=O)CCS3(=O)=O)ccc2C)c1	none
CC(C)(C)NS(=O)(=O)c1cc(C(=O)N2CCCCC2)cs1	FECH inh active
CCOc1ccccc1NC(=O)CN1CCN(Cc2ccccc2Cl)S1(=O)=O	none
COc1ccc(NC(=O)CN2CCN(Cc3ccccc3Cl)S2(=O)=O)cc1Cl	none
CC(C)n1cnc2nc(CSc3ccccc3NC(=O)c3cccc(Cl)c3)cc(=O)n21	none
Cc1cc(NC(=O)c2ccc(C(C)(C)C)cc2)n(-c2ncnc3c2cnn3-c2cccc(Cl)c2)n1	none
COc1ccc(OCC(=O)Nc2cc(C)nn2-c2ncnc3c2cnn3-c2ccc(C)cc2C)cc1	none
CN(C)c1nc(-c2ccncc2)nc2c1CCN(S(=O)(=O)N(C)C)C2	none
O=C(CN1c2ccc(Br)cc2-c2ccccc2S1(=O)=O)NCCC1=CCCCC1	FECH inh active
O=C(Nc1ncns1)c1cccc(CN2CC[C@H](O)C2)c1	none
O=C(C1CCCN(c2ncnc3c2nc2n3CCCCC2)C1)N1CCCCCC1 (centres undefined)	none
CCOc1ccc(-c2cc(C(=O)Nc3ccc(S(N)(=O)=O)cc3)no2)cc1	FECH inh active
Cc1ccc(C(=O)Nc2nc3n(n2)C(c2ccccc2)C=C(c2ccccc2)N3)cc1 (centres undefined)	none
CCOc1ccccc1NC(=O)CN1CCN(Cc2ccccc2C)S1(=O)=O	FECH inh active
CN(CC(=O)NCc1ccccc1F)Cc1cccc2ncccc12	none
CCN(CC)C1CCN(C(=O)CCC(=O)NC2CCCCCCC2)C1 (centres undefined)	FECH inh active
O=C1CCC(=O)N1c1nc2n(n1)C(c1ccccc1Cl)C=C(c1ccc(Cl)cc1)N2 (centres undefined)	none
Cc1cc(N(C)C)nc(N2CCN(S(=O)(=O)c3ccc(Cl)cc3)CC2)n1	none
